Among the data in ChEMBL document CHEMBL2218924, “A broad activity screen in support of a chemogenomic map for kinase signalling research and drug discovery” (Biochem J, 2013) are residual activity values, retold here.

In experiment [1] the target is Tyrosine-protein kinase SYK (Homo sapiens) (UniProt P43405). Particulars: at 10 µM.
Experiment [2] addresses T1, Mitogen-activated protein kinase kinase kinase 7 (Homo sapiens) (UniProt O43318).
T1 sequence (whole entry): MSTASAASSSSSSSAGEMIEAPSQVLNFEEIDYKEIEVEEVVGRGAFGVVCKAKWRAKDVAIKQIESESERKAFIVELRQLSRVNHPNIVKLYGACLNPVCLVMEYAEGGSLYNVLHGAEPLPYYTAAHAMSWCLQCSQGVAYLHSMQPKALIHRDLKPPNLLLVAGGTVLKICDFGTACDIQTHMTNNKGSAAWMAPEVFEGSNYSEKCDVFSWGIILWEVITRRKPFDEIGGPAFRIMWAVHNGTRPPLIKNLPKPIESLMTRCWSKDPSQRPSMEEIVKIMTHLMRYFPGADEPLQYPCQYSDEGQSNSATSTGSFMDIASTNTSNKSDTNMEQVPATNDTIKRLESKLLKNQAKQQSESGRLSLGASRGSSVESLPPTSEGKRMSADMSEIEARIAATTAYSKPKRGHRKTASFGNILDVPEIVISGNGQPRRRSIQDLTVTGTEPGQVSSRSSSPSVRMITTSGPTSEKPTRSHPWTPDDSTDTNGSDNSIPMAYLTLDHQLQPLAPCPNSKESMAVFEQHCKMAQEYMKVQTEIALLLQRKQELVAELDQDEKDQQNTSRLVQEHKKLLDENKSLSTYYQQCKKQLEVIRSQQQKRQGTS
Particulars: at 1 µM.

Experiment [3] deals with T1, Mitogen-activated protein kinase kinase kinase 7 (Homo sapiens). Conditions: at 10 µM.
Experiment [4] has as its target T2, Serine/threonine-protein kinase TAO1 (Homo sapiens) (UniProt Q7L7X3).
T2 sequence (whole entry): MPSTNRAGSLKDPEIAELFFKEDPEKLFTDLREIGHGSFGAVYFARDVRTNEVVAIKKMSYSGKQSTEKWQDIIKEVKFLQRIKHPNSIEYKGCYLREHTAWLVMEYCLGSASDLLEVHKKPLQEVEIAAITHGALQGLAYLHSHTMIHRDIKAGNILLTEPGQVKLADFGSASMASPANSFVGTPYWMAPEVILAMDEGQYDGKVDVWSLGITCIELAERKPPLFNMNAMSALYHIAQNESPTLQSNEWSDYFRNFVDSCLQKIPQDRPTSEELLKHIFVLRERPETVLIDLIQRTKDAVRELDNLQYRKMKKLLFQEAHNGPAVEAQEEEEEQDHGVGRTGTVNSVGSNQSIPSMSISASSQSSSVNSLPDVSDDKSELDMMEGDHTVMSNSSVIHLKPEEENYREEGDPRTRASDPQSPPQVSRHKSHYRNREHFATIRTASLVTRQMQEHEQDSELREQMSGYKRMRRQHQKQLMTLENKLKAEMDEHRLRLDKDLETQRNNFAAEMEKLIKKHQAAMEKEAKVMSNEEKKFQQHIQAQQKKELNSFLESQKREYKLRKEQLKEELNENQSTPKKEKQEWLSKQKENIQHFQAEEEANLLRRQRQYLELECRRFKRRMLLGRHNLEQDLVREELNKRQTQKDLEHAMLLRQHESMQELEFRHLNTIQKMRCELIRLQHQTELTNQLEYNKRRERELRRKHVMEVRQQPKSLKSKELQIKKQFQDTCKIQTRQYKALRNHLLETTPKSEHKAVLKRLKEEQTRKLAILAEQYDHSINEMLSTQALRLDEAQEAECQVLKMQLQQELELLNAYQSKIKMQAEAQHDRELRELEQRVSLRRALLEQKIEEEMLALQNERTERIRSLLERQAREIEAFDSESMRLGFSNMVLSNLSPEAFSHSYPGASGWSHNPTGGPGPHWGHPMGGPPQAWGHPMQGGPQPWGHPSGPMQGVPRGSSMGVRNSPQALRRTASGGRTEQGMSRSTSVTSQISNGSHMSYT
Particulars: at 1 µM.

Experiment [5] concerns the target T2, Serine/threonine-protein kinase TAO1 (Homo sapiens). Conditions: at 10 µM.
In experiment [6] the target is T3, Serine/threonine-protein kinase TAO2 (Homo sapiens) (UniProt Q9UL54).
T3 sequence (whole entry): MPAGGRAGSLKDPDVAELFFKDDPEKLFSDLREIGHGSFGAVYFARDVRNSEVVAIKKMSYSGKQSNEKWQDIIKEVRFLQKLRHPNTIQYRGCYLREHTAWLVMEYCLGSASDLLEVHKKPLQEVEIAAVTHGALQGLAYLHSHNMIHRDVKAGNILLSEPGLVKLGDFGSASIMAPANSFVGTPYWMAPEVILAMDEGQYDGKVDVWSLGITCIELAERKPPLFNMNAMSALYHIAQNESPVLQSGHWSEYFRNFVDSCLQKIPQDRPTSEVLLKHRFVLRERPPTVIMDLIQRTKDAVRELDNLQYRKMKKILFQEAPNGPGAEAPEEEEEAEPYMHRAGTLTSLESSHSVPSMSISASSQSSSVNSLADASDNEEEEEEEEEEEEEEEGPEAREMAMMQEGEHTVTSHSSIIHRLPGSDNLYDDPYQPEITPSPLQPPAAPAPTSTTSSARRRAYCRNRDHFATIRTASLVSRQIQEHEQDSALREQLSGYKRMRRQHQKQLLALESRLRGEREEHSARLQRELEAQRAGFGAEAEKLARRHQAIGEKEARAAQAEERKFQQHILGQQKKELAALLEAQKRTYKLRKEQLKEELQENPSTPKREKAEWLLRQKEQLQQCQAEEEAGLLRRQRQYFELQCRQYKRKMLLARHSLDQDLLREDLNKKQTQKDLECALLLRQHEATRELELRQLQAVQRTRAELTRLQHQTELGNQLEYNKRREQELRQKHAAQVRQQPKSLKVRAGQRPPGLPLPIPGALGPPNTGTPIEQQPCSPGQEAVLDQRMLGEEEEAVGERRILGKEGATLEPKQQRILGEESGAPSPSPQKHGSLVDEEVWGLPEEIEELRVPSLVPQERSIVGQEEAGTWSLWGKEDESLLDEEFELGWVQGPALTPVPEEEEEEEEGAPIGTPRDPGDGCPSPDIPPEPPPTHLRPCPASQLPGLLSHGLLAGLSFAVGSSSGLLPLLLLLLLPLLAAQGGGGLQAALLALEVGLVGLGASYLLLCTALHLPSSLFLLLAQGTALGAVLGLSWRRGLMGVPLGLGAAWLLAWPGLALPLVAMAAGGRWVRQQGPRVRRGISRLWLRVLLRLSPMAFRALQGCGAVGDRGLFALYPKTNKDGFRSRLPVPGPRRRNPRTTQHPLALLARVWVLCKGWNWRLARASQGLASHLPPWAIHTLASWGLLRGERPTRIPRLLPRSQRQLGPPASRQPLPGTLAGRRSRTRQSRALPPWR
Conditions: at 10 µM.

Experiment [7] has as its target T4, Serine/threonine-protein kinase TAO3 (Homo sapiens) (UniProt Q9H2K8).
T4 sequence (whole entry): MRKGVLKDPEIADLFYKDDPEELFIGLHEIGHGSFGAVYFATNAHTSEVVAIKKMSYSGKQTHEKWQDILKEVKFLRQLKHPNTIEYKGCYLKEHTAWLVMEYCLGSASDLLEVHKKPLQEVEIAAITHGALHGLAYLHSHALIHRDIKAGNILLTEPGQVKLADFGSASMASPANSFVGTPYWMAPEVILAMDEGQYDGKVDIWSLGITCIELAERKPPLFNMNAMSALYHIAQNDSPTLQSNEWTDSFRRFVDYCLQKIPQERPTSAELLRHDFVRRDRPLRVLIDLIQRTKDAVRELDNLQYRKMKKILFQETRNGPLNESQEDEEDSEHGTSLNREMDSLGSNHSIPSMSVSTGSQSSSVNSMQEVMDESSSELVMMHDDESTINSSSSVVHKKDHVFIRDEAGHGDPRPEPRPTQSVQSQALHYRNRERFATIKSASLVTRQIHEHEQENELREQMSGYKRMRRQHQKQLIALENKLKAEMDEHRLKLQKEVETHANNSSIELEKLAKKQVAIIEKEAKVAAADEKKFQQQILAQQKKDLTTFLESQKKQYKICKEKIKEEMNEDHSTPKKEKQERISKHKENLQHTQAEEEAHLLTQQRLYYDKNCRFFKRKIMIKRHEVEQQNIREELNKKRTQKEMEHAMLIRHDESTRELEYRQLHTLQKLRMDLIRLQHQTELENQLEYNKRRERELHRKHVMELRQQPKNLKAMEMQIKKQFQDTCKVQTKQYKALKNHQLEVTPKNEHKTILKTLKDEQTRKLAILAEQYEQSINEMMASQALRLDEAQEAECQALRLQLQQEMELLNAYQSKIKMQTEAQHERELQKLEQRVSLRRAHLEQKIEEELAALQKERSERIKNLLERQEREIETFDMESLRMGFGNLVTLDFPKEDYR
Conditions: at 1 µM.

In experiment [8] the target is T4, Serine/threonine-protein kinase TAO3 (Homo sapiens). Particulars: at 10 µM.
Experiment [9] concerns the target T5, Serine/threonine-protein kinase TBK1 (Homo sapiens) (UniProt Q9UHD2).
T5 sequence (whole entry): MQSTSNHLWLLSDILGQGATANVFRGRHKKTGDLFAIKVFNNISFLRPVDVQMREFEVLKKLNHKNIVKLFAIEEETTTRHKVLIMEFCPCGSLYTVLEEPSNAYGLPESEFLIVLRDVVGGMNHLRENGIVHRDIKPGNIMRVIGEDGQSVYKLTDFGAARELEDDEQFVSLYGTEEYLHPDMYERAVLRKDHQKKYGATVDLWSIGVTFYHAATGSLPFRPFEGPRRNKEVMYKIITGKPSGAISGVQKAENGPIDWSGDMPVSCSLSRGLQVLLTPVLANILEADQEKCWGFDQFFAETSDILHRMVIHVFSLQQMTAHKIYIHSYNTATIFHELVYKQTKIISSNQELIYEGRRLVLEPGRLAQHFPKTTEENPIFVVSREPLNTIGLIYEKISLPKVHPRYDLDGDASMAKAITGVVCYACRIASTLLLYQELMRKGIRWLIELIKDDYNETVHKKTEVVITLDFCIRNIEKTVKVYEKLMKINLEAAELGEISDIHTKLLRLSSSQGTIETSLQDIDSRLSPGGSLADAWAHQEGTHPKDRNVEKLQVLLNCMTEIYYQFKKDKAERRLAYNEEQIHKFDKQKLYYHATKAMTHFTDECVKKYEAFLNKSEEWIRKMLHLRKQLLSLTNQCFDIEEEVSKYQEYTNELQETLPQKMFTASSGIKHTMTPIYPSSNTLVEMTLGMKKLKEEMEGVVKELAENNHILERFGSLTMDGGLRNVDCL
Particulars: at 1 µM.

Structures are written as SMILES.

On to `c1ccc2c(-c3ccncc3)c[nH]c2c1`, for which the residual activity in [1] worked out at 92%; in experiment [2], 85%; in experiment [3], 85%; in [4], 100%; in experiment [5], 66%; in experiment [6], 85%. Also, the values for the residual activity in [7], in [8] and in experiment [9] were 98%, 72% and 65%, respectively.
